{
  "source": "PubChem BioAssay AID2016",
  "about": "(NMMLSC, 2009)",
  "note": "The whole screen tested about 330,000 compounds, of which about 1,700 (0.52%) were called active.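 Rule for the calls: active = GFP response versus DMSO above a set limit, roughly screen mean plus 3 SD (cut at about 180% in these data); inconclusive = fewer than 70 cells counted for a yeast strain; inactive = the rest.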 Many of the other results were omitted from the sample, so actives are more common in it than they were.",
  "data": [
    {"assay": "TOR pathway GLN3 branch reporter MEP2-GFP changes – S. cerevisiae, multiplex flow cytometry, MLPCN library, primary screen (AID 2016);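 note: median GFP fluorescence of the barcode-gated MEP2-GFP cells per well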", "details": "S. cerevisiae MEP2-GFP strain, 3 h, at 10 µM, active compounds read high, 100% = DMSO control level", "values": [
      {"smiles": "COc1ccc(CNC(=O)CN2CCC(n3nnc4cc(F)ccc43)CC2)cc1", "GFP response vs DMSO": "88.8% (inactive)"},
      {"smiles": "Cc1c(C(=O)Nc2cccc(-c3nnc4n3CCCCC4)c2)oc2ccccc12", "GFP response vs DMSO": "104% (inactive)"},
      {"smiles": "C[C@H]1CCC(=O)N([C@H](CSc2ccccc2)Cc2ccccc2)CC1", "GFP response vs DMSO": "93.7% (inactive)"},
      {"smiles": "CC(NCC(=O)Nc1cc(Cl)cc(Cl)c1)c1ccccc1", "note": "(centres undefined)", "GFP response vs DMSO": "91.3% (inactive)"},
      {"smiles": "CCN1/C(=C/c2ccc3ccc(C)cc3[n+]2CC)Sc2ccccc21", "GFP response vs DMSO": "351% [may fluoresce green] (active)"},
      {"smiles": "COc1cc(CCC(=O)Nc2ccncc2Cl)cc(OC)c1OC", "GFP response vs DMSO": "101% (inactive)"},
      {"smiles": "Cn1c(COc2ccc(Cl)cc2)nc2ccccc2c1=O", "GFP response vs DMSO": "102% (inactive)"},
      {"smiles": "CCOc1ccc(C(C(=O)NC2CCCC2)N(C(=O)c2snc(C(N)=O)c2N)C2CCCC2)cc1", "note": "(centres undefined)", "GFP response vs DMSO": "113% (inactive)"},
      {"smiles": "NC1=NC(c2ccc([N+](=O)[O-])cc2)N(c2ccc(F)cc2)C(N)=N1", "note": "(centres undefined)", "GFP response vs DMSO": "107% (inactive)"},
      {"smiles": "C/C(Cl)=C\\Cn1c(Nc2cccc(C)c2)nc2c1c(=O)n(C)c(=O)n2C", "GFP response vs DMSO": "91.5% (inactive)"},
      {"smiles": "CCOC(=O)Cn1c(=O)oc2cc(S(=O)(=O)N(C)Cc3ccco3)ccc21", "GFP response vs DMSO": "91.7% (inactive)"},
      {"smiles": "CCN1/C(=C\\c2ccc3ccccc3[n+]2CC)Sc2cc(C)ccc21", "GFP response vs DMSO": "1150% [may fluoresce green] (active)"},
      {"smiles": "CCc1ccccc1NC(=O)CSc1nnc([C@@H](NC(=O)OC(C)(C)C)C(C)CC)o1", "note": "(some centres undefined)", "GFP response vs DMSO": "193% [may fluoresce violet] (active)"},
      {"smiles": "Cc1c(C#N)c(NC(=O)c2ccccc2)n(Cc2ccccc2)c1C", "GFP response vs DMSO": "93.8% (inactive)"},
      {"smiles": "COc1cccc(N(C(=O)CNC(=O)c2ccco2)C(C(=O)NC2CCCCC2)c2cccnc2)c1", "note": "(centres undefined)", "GFP response vs DMSO": "104% (inactive)"},
      {"smiles": "C=CCC[C@@H](Cc1ccc(F)cc1)C(=O)O[C@H](CNC(=O)[C@H](CC=C)CC(=O)N(CCO)Cc1ccccc1)c1ccccc1", "GFP response vs DMSO": "104% (inactive)"},
      {"smiles": "CN1CCN(C(=O)Cn2c(C(F)(F)F)nc3ccccc32)CC1", "GFP response vs DMSO": "103% (inactive)"},
      {"smiles": "O=C(N/N=C/c1ccc(Cl)c(Cl)c1)c1ccc2nc[nH]c2c1", "GFP response vs DMSO": "97.5% (inactive)"},
      {"smiles": "Cc1nc(-c2ccc(F)cc2)c(CC(=O)Nc2cc(S(=O)(=O)N3CCCCC3)ccc2C)s1", "GFP response vs DMSO": "105% (inactive)"},
      {"smiles": "CCOc1ccccc1NC(=O)C12CC3CC(C1)CC(c1ccc(C)cc1)(C3)C2", "GFP response vs DMSO": "97.6% (inactive)"},
      {"smiles": "COc1ccc(OCc2ccc(-c3nc4ccccc4c(=O)n3N)o2)cc1", "GFP response vs DMSO": "249% [may fluoresce violet] (active)"},
      {"smiles": "C/C(=N\\NC(=O)c1cccnc1)c1ccc(-n2ccnc2)cc1", "GFP response vs DMSO": "89.5% (inactive)"},
      {"smiles": "C=CC[C@@H](Cc1ccc(F)cc1)C(=O)OC[C@H]1CCCN1C(=O)[C@H](CC=C)CC(=O)N(CCO)Cc1ccccc1", "GFP response vs DMSO": "103% (inactive)"},
      {"smiles": "Cc1ccc2cc3cc(C(=O)N4CCCCCC4)oc3nc2c1", "GFP response vs DMSO": "97.2% (inactive)"},
      {"smiles": "Cc1cc(=O)oc2cc(NC(=O)C3CC(=O)N(Cc4ccccc4)C3)ccc12", "note": "(centres undefined)", "GFP response vs DMSO": "559% [may fluoresce violet] (active)"},
      {"smiles": "COc1ccccc1C(=O)NCC(=O)OCC(=O)Nc1nnc(-c2ccccc2)o1", "GFP response vs DMSO": "99.7% (inactive)"},
      {"smiles": "COc1ccc(C(=O)NC(=S)NNC(=O)c2c(-c3ccccc3)noc2C)cc1", "GFP response vs DMSO": "113% (inactive)"},
      {"smiles": "CCOC(=O)c1c(CN(C)C)n(-c2ccccc2)c2cc(Br)c(O)cc12", "GFP response vs DMSO": "96.5% (inactive)"},
      {"smiles": "Cc1cc(C)cc(N(CC(=O)NC2CCCC2)C(=O)CCC(=O)Nc2nccs2)c1", "GFP response vs DMSO": "107% (inactive)"},
      {"smiles": "COc1ccccc1OCCCC(=O)Nc1ccc2c(c1)OCCO2", "GFP response vs DMSO": "92.3% (inactive)"},
      {"smiles": "O=C(CC1SC(N2CCOCC2)=NC1=O)Nc1ccccc1F", "note": "(centres undefined)", "GFP response vs DMSO": "91.9% (inactive)"},
      {"smiles": "O=C(c1cccc(Cl)c1)N1CCN(Cc2ccccc2)CC1", "GFP response vs DMSO": "110% (inactive)"},
      {"smiles": "COc1ccc(CNC(=O)CCn2cccc2)cc1", "GFP response vs DMSO": "94.3% (inactive)"},
      {"smiles": "COc1ccc(CC(NC(C)=O)C(=O)NC2CCN(C(=O)c3ccc(OC)c(OC)c3)CC2)cc1OC", "note": "(centres undefined)", "GFP response vs DMSO": "95.1% (inactive)"},
      {"smiles": "CC(C)(C)NC(=O)C(c1ccco1)N(Cc1ccc2c(c1)OCO2)C(=O)Cn1nnc2ccccc21", "note": "(centres undefined)", "GFP response vs DMSO": "101% (inactive)"},
      {"smiles": "COc1ccc(NC(=O)CN(C)C(=O)CC2CCCCC2)cc1", "GFP response vs DMSO": "102% (inactive)"},
      {"smiles": "COc1cc(CN2CCCC(C(=O)c3ccc(SC)cc3)C2)cc(Cl)c1O", "note": "(centres undefined)", "GFP response vs DMSO": "596% [may fluoresce violet] (active)"},
      {"smiles": "CCn1c(/C=C/c2ccc([N+](=O)[O-])o2)nc2ccccc2c1=O", "GFP response vs DMSO": "304% (active)"},
      {"smiles": "Nc1c(C(=O)c2cccs2)sc2nsc(SCCN3CCCCC3)c12", "GFP response vs DMSO": "221% (active)"},
      {"smiles": "O=C(CS(=O)(=O)c1cn(Cc2ccc(Cl)cc2)c2ccccc12)N1CCOCC1", "GFP response vs DMSO": "91.9% (inactive)"},
      {"smiles": "Cc1ccc2nc3c(cc(C(=O)NCCc4ccccc4)c(=N)n3CC3CCCO3)c(=O)n2c1", "note": "(centres undefined)", "GFP response vs DMSO": "238% [may fluoresce violet] (active)"},
      {"smiles": "CCOc1cc(/C=N/NC(=O)OC)ccc1OCCSc1ccc(Cl)cc1", "GFP response vs DMSO": "94.9% (inactive)"},
      {"smiles": "CCc1ccc(S(=O)(=O)N/N=C\\c2ccc([N+](=O)[O-])o2)cc1", "GFP response vs DMSO": "105% (inactive)"},
      {"smiles": "CCn1ncc(Br)c1C(=O)Nc1cc(C)ccc1F", "GFP response vs DMSO": "233% [may fluoresce violet] (active)"},
      {"smiles": "COCCN1C(=O)N[C@@H](CCc2ccccc2)[C@H](C(C)=O)[C@H]1C", "GFP response vs DMSO": "86.4% (inactive)"},
      {"smiles": "COc1ccc(-n2nc(C(=O)NCC(=O)N3CCCCCC3)c3ccccc3c2=O)cc1Cl", "GFP response vs DMSO": "107% (inactive)"},
      {"smiles": "O=S(=O)(Nc1ncccn1)c1ccc(NS(=O)(=O)c2cccc(Cl)c2Cl)cc1", "GFP response vs DMSO": "103% (inactive)"},
      {"smiles": "CC(Oc1cc2oc(=O)c3c(c2cc1Cl)CCCC3)C(=O)NCc1ccncc1", "note": "(centres undefined)", "GFP response vs DMSO": "185% [may fluoresce violet] (active)"},
      {"smiles": "Cc1cccn2c(=O)c3cc(C(=O)NCC4CCCO4)c(=N)n(Cc4ccc(F)cc4)c3nc12", "note": "(centres undefined)", "GFP response vs DMSO": "92.2% (inactive)"},
      {"smiles": "COC(=O)c1ccc(-c2noc(CN(Cc3ccccn3)CC3CCCO3)n2)cc1", "note": "(centres undefined)", "GFP response vs DMSO": "102% (inactive)"},
      {"smiles": "COc1ccc(S(=O)(=O)NC(C)C(=O)NCc2ccncc2)cc1Cl", "note": "(centres undefined)", "GFP response vs DMSO": "102% (inactive)"},
      {"smiles": "O=C(OCC(=O)N1CCCCCC1)c1ccc(Cl)nc1", "GFP response vs DMSO": "105% (inactive)"},
      {"smiles": "O=C(Cn1[nH]c(=O)c2ccccc2c1=O)Nc1cccc(-c2nnc3n2CCCCC3)c1", "GFP response vs DMSO": "224% [may fluoresce violet] (active)"},
      {"smiles": "COc1ccc2cc1Oc1ccc(cc1)C[C@H]1c3cc(c(OC)cc3CCN1C)Oc1c(O)c(OC)cc3c1[C@H](C2)N(C)CC3", "GFP response vs DMSO": "99.2% (inactive)"},
      {"smiles": "CCc1cccc(C)c1NS(=O)(=O)c1cc(Br)cnc1N", "GFP response vs DMSO": "105% (inactive)"},
      {"smiles": "CCn1c(=S)[nH]c2sc3c(c2c1=O)CCCCC3", "GFP response vs DMSO": "106% (inactive)"},
      {"smiles": "O=C(c1ccccc1)N1CCN(c2ccc([N+](=O)[O-])c(NCc3ccco3)c2)CC1", "GFP response vs DMSO": "102% (inactive)"},
      {"smiles": "Cc1cccc(NC(=O)N2CCCCCC2)c1C", "GFP response vs DMSO": "98.3% (inactive)"},
      {"smiles": "Cc1cccc(C)c1NC(=O)c1ccc(CN2CCc3ccccc3C2)cc1", "GFP response vs DMSO": "101% (inactive)"}
    ]}
  ]
}
